Experimental data as given in PubChem BioAssay (NCATS).
Inconclusive results are not listed. A call without a number means that no potency is given here. Active and inactive are the calls of the source. Calls follow the shape of the full dose curve.

experiment: Primary qHTS for inhibitors of MERS-S pseudo-typed particle cell entry (AID 1479149); conditions: MERS-S pseudotyped particle entry, luciferase; series mostly up to 57.1 µM; also: nearly all actives have a fitted effect of over 60% in size
Potency is read from the fitted curve at half-maximal effect.

| SMILES | Potency |
| --- | --- |
| CC(C)OC(=O)[C@H](C)N[P@](=O)(CO[C@H](C)Cn1cnc2c(N)ncnc21)Oc1ccccc1 | inactive |
| CC(=O)OC1C[C@H](O[C@@H]2C(O)C[C@H](O[C@@H]3C(O)C[C@@H](OC4CC[C@]5(C)C(CCC6C5CC(O)[C@@]5(C)C(C7=CC(=O)OC7)CC[C@@]65O)C4)OC3C)OC2C)O[C@H](C)[C@H]1O[C@H]1OC(CO)C(O)C(O)C1O (some centres not stated) | inactive |
| CN(C(=O)/C=C/c1ccoc1)[C@@H]1CC[C@@]2(O)[C@H]3Cc4ccc(O)c5c4[C@@]2(CCN3CC2CC2)[C@H]1O5 | inactive |
| CC[C@@]1(O)C(=O)OCc2c1cc1n(c2=O)Cc2cc3c([N+](=O)[O-])cccc3nc2-1 | inactive |
| CCN(CC)Cc1cc(Nc2ccnc3cc(Cl)ccc23)ccc1O | 14.1 µM (active) |
| CC[C@@]1([C@@H]2O[C@@H]([C@H]3O[C@@](O)(CO)[C@H](C)C[C@@H]3C)C[C@@H]2C)CC[C@H]([C@]2(C)CCC3(C[C@H](O)[C@@H](C)[C@@H]([C@@H](C)[C@@H](OC)[C@H](C)C(=O)O)O3)O2)O1 (some centres not stated) | 1.12 µM (active) |
| CN(C)C/C=C/C(=O)Nc1cc2c(Nc3ccc(F)c(Cl)c3)ncnc2cc1OC1CCOC1 (configuration not stated) | 14.1 µM (active) |
